Reference: PubChem BioAssay AID1159580 (chemical genetic matrix, 2015)
The campaign covered roughly 5,500 compounds. About 2,000 (36%) were called active. Roughly 18% stayed inconclusive and do not appear here. No stated cut-off is given here; in the data, active means normalized growth mostly below about 0.91 (no sharp cut-off); inconclusive means no clear call, values can overlap the other calls; inactive means mostly above about 0.92. The list shows a part of the results.

Test: chemical genetic growth profiling, strain panel (AID 1159580);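 further: tested at 20 µM; growth read once vehicle control cultures reached saturation at 30 °C; 1 = growth at the plate median or of vehicle wells; lower values mean less growth of the strain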
Details: S. cerevisiae deletion strains, growth OD

Measured: normalized growth

Cc1cc(C)c(NC(=S)NCCCN2CCOCC2)c(C)c1
inactive: locus YAL013W, strain DEP1, hits give low values 1 | locus YBR229C, strain ROT2, hits give low values 1.01 | locus YDL101C, strain DUN1, hits give low values 0.992 | locus YDR150W, strain NUM1, hits give low values 0.901 | locus YEL061C, strain CIN8, hits give low values 1.01 | locus YGR078C, strain PAC10, hits give low values 1.02 | locus YHR030C, strain SLT2, hits give low values 1.07 | locus YHR087W, strain rtc3, hits give low values 1.01 | locus YJL187C, strain SWE1, hits give low values 1.01 | locus YJR043C, strain POL32, hits give low values 0.986 | locus YJR075W, strain HOC1, hits give low values 0.999 | locus YLR039C, strain RIC1, hits give low values 1.03 | locus YLR058C, strain SHM2 (second series), hits give low values 1.01 | locus YLR085C, strain ARP6, hits give low values 1.05 | locus YLR262C, strain YPT6, hits give low values 1.02 | locus YML094W, strain GIM5, hits give low values 1 | locus YMR219W, strain ESC1, hits give low values 1 | locus YMR263W, strain SAP30, hits give low values 1.03 | locus YNL153C, strain GIM3, hits give low values 0.992 | locus YNL298W, strain CLA4 (second series), hits give low values 1.04 | locus YNL322C, strain KRE1, hits give low values 1.01 | locus YNR030W, strain Alg12, hits give low values 1.02 | locus YPL055C, strain LGE1, hits give low values 0.912 | locus YPL241C, strain CIN2, hits give low values 0.995 | locus YPR135W, strain CTF4, hits give low values 1.01
